According to PubChem BioAssay AID1159580 (chemical genetic matrix, 2015):
Out of some 5,500 compounds screened, about 2,000 (36%) were called active. Not shown: some 18% with an inconclusive outcome. No stated cut-off is given here; in the data, active means normalized growth mostly below about 0.91 (no sharp cut-off); inconclusive means no clear call, values can overlap the other calls; inactive means mostly above about 0.92. The list shows a part of the results.

Experiment: chemical genetic growth profiling, strain panel (AID 1159580);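 further: tested at 20 µM; growth read once vehicle control cultures reached saturation at 30 °C; 1 = growth at the plate median or of vehicle wells; lower values mean less growth of the strain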
Conditions: growth OD

Measured: normalized growth

COc1ccc2c(c1)CCC1C2CCC2(C)C1C[C@@H](O)C2O (stereo not given in full)
inactive: S. cerevisiae deletion strains, locus YJL187C, strain SWE1, hits give low values 0.991 | S. cerevisiae deletion strains, locus YJR043C, strain POL32, hits give low values 0.999 | S. cerevisiae deletion strains, locus YJR075W, strain HOC1, hits give low values 0.982 | S. cerevisiae deletion strains, locus YKL009W, strain mrt4, hits give low values 0.948 | S. cerevisiae deletion strains, locus YKL068W, hits give low values 1 | S. cerevisiae deletion strains, locus YKL085W, strain MDH1 (second series), hits give low values 0.997 | S. cerevisiae deletion strains, locus YKL085W, strain MDH1, hits give low values 0.997 | S. cerevisiae deletion strains, locus YKL160W, strain elf1, hits give low values 0.958 | S. cerevisiae deletion strains, locus YKL190W, strain CNB1, hits give low values 1.01 | S. cerevisiae deletion strains, locus YKR001C, strain vps1, hits give low values 0.956 | S. cerevisiae deletion strains, locus YKR026C, strain gcn3, hits give low values 0.994 | S. cerevisiae deletion strains, locus YKR091W, strain srl3, hits give low values 0.997 | S. cerevisiae deletion strains, locus YLL001W, strain dnm1, hits give low values 0.966 | S. cerevisiae deletion strains, locus YLL026W, hits give low values 0.974 | S. cerevisiae deletion strains, locus YLL041C, strain sdh2, hits give low values 0.982 | S. cerevisiae deletion strains, locus YLR027C, strain aat2, hits give low values 0.974 | S. cerevisiae deletion strains, locus YLR039C, strain RIC1, hits give low values 0.947 | S. cerevisiae deletion strains, locus YLR058C, strain SHM2, hits give low values 1 | S. cerevisiae deletion strains, locus YLR102C, strain apc9, hits give low values 0.99 | S. cerevisiae deletion strains, locus YLR221C, strain rsa3, hits give low values 0.929 | S. cerevisiae deletion strains, locus YLR258W, strain gsy2, hits give low values 0.965 | S. cerevisiae deletion strains, locus YLR262C, strain YPT6, hits give low values 0.943 | S. cerevisiae deletion strains, locus YLR268W, strain sec22, hits give low values 0.973 | S. cerevisiae deletion strains, locus YLR330W, strain CHS5, hits give low values 1.01 | S. cerevisiae deletion strains, locus YLR342W, strain FKS1 (second series), hits give low values 0.912 | S. cerevisiae deletion strains, locus YLR342W, strain FKS1, hits give low values 0.947 | S. cerevisiae deletion strains, locus YLR357W, strain rsc2, hits give low values 0.987 | S. cerevisiae deletion strains, locus YLR370C, strain arc18, hits give low values 1 | S. cerevisiae deletion strains, locus YLR371W, strain rom2, hits give low values 0.985 | S. cerevisiae deletion strains, locus YLR384C, strain iki3, hits give low values 1.01 | S. cerevisiae deletion strains, locus YLR418C, strain cdc73, hits give low values 0.894 | S. cerevisiae deletion strains, locus YML016C, strain PPZ1, hits give low values 1.01 | S. cerevisiae deletion strains, locus YML032C, strain rad52, hits give low values 0.972 | S. cerevisiae deletion strains, locus YML120C, strain ndi1, hits give low values 0.998 | S. cerevisiae deletion strains, locus YML124C, strain tub3, hits give low values 0.998 | S. cerevisiae deletion strains, locus YMR058W, strain fet3, hits give low values 0.968 | S. cerevisiae deletion strains, locus YMR078C, strain ctf18, hits give low values 0.992 | S. cerevisiae deletion strains, locus YMR125W, strain sto1, hits give low values 1.01 | S. cerevisiae deletion strains, locus YMR129W, hits give low values 1.01 | S. cerevisiae deletion strains, locus YMR205C, strain PFK2, hits give low values 0.964 | S. cerevisiae deletion strains, locus YMR223W, strain ubp8, hits give low values 0.965 | S. cerevisiae deletion strains, locus YMR231W, strain pep5, hits give low values 0.998 | S. cerevisiae deletion strains, locus YMR307W, strain GAS1, hits give low values 0.782 | S. cerevisiae deletion strains, locus YNL067W, strain RPL9B, hits give low values 0.979 | S. cerevisiae deletion strains, locus YNL128W, strain TEP1, hits give low values 0.992 | S. cerevisiae deletion strains, locus YNL209W, strain ssb2, hits give low values 1 | S. cerevisiae deletion strains, locus YNL233W, strain BNI4, hits give low values 0.989 | S. cerevisiae deletion strains, locus YNL248C, strain rpa49, hits give low values 0.979 | S. cerevisiae deletion strains, locus YNL250W, strain rad50, hits give low values 0.983 | S. cerevisiae deletion strains, locus YNL271C, strain bni1, hits give low values 0.983 | S. cerevisiae deletion strains, locus YNL298W, strain CLA4, hits give low values 0.966 | S. cerevisiae deletion strains, locus YNL307C, strain MCK1, hits give low values 0.967 | S. cerevisiae deletion strains, locus YNL322C, strain KRE1 (second series), hits give low values 1.01 | S. cerevisiae deletion strains, locus YNR049C, strain mso1, hits give low values 1.01 | S. cerevisiae deletion strains, locus YNR052C, strain pop2, hits give low values 0.987 | S. cerevisiae deletion strains, locus YOL006C, strain TOP1, hits give low values 0.902 | S. cerevisiae deletion strains, locus YOL012C, strain htz1 0.926 | S. cerevisiae deletion strains, locus YOL147C, strain pex11, hits give low values 1 | S. cerevisiae deletion strains, locus YOR001W, strain rrp6, hits give low values 0.986 | S. cerevisiae deletion strains, locus YOR061W, strain CKA2, hits give low values 1.01 | S. cerevisiae deletion strains, locus YOR069W, strain VPS5, hits give low values 1.01 | S. cerevisiae deletion strains, locus YOR070C, strain gyp1, hits give low values 0.998 | S. cerevisiae deletion strains, locus YOR080W, strain dia2, hits give low values 1 | S. cerevisiae deletion strains, locus YOR083W, strain WHI5, hits give low values 0.914 | S. cerevisiae deletion strains, locus YOR106W, strain vam3, hits give low values 0.916 | S. cerevisiae deletion strains, locus YOR136W, strain idh2, hits give low values 0.997 | S. cerevisiae deletion strains, locus YOR144C, strain elg1, hits give low values 0.995 | S. cerevisiae deletion strains, locus YOR184W, strain ser1, hits give low values 0.945 | S. cerevisiae deletion strains, locus YOR265W, strain rbl2, hits give low values 0.999 | S. cerevisiae deletion strains, locus YOR270C, strain vph1, hits give low values 1.11 | S. cerevisiae deletion strains, locus YOR290C, strain snf2, hits give low values 0.94 | S. cerevisiae deletion strains, locus YOR316C, strain cot1, hits give low values 0.991 | S. cerevisiae deletion strains, locus YPL051W, strain arl3, hits give low values 0.941 | S. cerevisiae deletion strains, locus YPL078C, strain atp4, hits give low values 0.929 | S. cerevisiae deletion strains, locus YPL106C, strain sse1, hits give low values 1.03 | S. cerevisiae deletion strains, locus YPL240C, strain hsp82, hits give low values 1.01 | S. cerevisiae deletion strains, locus YPR119W, strain clb2, hits give low values 0.991 | S. cerevisiae deletion strains, locus YPR141C, strain kar3, hits give low values 0.993 | S. cerevisiae deletion strains, locus YPR163C, strain tif3, hits give low values 0.985 | S. cerevisiae deletion strains, locus YPR167C, strain met16, hits give low values 0.991 | S. cerevisiae deletion strains, strain wtn01, hits give low values 0.978 | S. cerevisiae strains, strain wild type, hits give low values 1.01
active: S. cerevisiae deletion strains, locus YLR262C, strain YPT6 (second series), hits give low values 0.755 | S. cerevisiae deletion strains, locus YLR320W, strain mms22, hits give low values 0.876 | S. cerevisiae deletion strains, locus YNL071W, strain lat1, hits give low values 0.833
